# Experimental data: the supplement of paper PMC3334620
# The full ranking holds about 33,000 sequences; the median of “E-score (-0.5 to 0.5)” is about -0.01, and the highest 2% start at about 0.26. What follows is part of a selection rich in the highest values, with near analogues and random picks from the rest.
# Target: Ste12 (UniProt P13574)
# Assay: PBM E-score (8-mer binding enrichment) (E-score (-0.5 to 0.5)); higher = stronger / more preferred TF binding
# Settings: protein concentration: 200 nM; construct: GST-DNA-binding domain
# Summary of the method: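 For each ungapped eight-base word taken together with its reverse complement, the Universal PBM Analysis Suite assigned an E-score. Binding data came from GST-tagged yeast transcription factors, applied at about 100-200 nM, on universal all-10-mer Agilent arrays made double-stranded by primer extension. Fluorescent anti-GST marked bound protein, and scans were normalised with masliner.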
# Chain of UniProt P13574 (P13574 whole entry): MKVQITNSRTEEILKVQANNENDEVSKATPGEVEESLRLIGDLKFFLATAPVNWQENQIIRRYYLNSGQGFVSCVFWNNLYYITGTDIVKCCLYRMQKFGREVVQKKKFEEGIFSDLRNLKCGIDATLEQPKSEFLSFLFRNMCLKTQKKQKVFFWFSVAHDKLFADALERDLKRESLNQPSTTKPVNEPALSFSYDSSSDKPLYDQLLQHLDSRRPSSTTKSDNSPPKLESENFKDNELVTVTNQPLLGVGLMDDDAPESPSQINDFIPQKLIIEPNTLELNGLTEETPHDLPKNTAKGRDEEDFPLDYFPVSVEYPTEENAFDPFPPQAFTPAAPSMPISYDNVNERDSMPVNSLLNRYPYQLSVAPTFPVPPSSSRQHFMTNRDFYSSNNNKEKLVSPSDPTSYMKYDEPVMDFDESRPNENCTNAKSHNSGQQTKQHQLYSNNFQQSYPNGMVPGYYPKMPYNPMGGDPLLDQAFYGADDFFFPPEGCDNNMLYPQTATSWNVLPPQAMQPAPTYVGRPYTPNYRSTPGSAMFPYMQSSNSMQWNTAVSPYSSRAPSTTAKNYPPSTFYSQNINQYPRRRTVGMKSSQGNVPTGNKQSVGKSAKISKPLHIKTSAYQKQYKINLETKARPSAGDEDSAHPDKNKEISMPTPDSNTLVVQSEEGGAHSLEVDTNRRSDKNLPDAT
row,Sequence,PBM E-score
1,CATTTCAA,0.214
2,CCGTTGAA,0.0239
3,ATAGACTC,-0.133
4,GCTGAGCC,-0.0937
5,CATGTAAA,0.027
6,AAACTAGT,0.123
7,TCAGTGCA,0.0371
8,AAAACCGA,0.115
9,CCCATAAA,-0.0663
10,CAAAATAG,-0.0251
11,CCTTTCAG,-0.115
12,AACAGCGC,-0.0225
13,CAGTAGGC,-0.0958
14,GAGCGTGA,-0.0254
15,AAACGAAA,0.248
16,GCGATGAA,0.116
17,TATTTAAA,0.379
18,ACTGTTTG,0.188
19,CCATCTCA,-0.0464
20,CCTCGTTA,0.049
21,GAGCTGGC,-0.0837
22,ATATTAAG,0.109
23,ACCCAAAA,0.13
24,CTGGCATC,-0.283
25,AACGTGGT,-0.0847
26,CTCAAAAA,0.178

row,Sequence,PBM E-score
1,GAGATGGA,-0.167
2,ATGTTTCA,0.493
3,AATAATAG,0.0434
4,GTAGAAAC,0.0517
5,AGAGAGGG,-0.255
6,AAGAGCTT,-0.0673
7,TAATGAGA,0.168
8,AAATCTTC,0.0263
9,ACGACTAT,-0.0677
10,CCGGTTTA,-0.00824
11,GAGTTGTA,-0.0493
12,CATTTAAG,-0.0794
13,AAAATATC,0.147
14,GCCTGGGA,-0.23
15,ACAAAAAT,0.288
16,GATGGTAA,0.0297
17,AACAACCG,0.0778
18,ACAGGTCT,-0.267
19,CCGTTTAA,0.135
20,ACTGGGCC,-0.244
21,ATCTAAAC,0.127
22,TGAGACAA,0.274
23,GCGATTTA,0.0399
24,AGGCGGGG,0.269
25,CCTATTCC,0.0843
26,GCTGAAAC,0.485

row,Sequence,PBM E-score
1,AGGGCGTG,-0.116
2,GATCTGAA,0.0323
3,TAAACAAA,0.244
4,CAATTGAA,0.187
5,AAAATATT,0.266
6,TGTTCAAA,0.17
7,AAACGCGG,0.264
8,GAAACCCA,0.246
9,GCGACCCC,0.0725
10,AACCCAGA,-0.108
11,CCCCGCCA,0.38
12,GATCGATA,0.0823
13,GATGAATC,0.0548
14,TACGTCGA,0.0119
15,TCACAGGA,0.122
16,AAGTTTTC,0.0212
17,AAGAAACA,0.285
18,AAAACGCG,0.285
19,ATCTAAAT,0.172
20,AGTTTTAT,0.275
21,AGGATGAA,0.128
22,GGGACACA,0.17
23,AAACCCAT,0.131
24,TACAACTA,0.268
25,ATACACAA,0.283
26,ATTGAGGG,-0.124

row,Sequence,PBM E-score
1,AACATTTA,0.29
2,CAGTTTCA,0.374
3,CGCCATAA,-0.108
4,GGAGGGAA,-0.0917
5,GTCGCTTA,-0.193
6,GTTGAAAA,0.206
7,ACAACATC,-0.0874
8,TCGGAAAA,0.275
9,AGTGTAGG,0.00693
10,GTCCAAAA,0.123
11,AAGCAATA,0.0028
12,CCCTTAGC,-0.0617
13,CTTGGTTA,0.052
14,ATTATGAA,0.265
15,AAAAACGG,0.174
16,AACTATTC,0.264
17,AGTCCCAC,-0.133
18,GTATGAAC,-0.018
19,GTGTGAAA,0.307
20,CAAAAATA,0.346
21,AACGACCC,-0.126
22,GTCTAACA,-0.0889
23,AGTTGAAA,0.19
24,ACAAGTTC,-0.00961
25,ATTAAAAC,0.313
26,ACATAAAA,0.17

row,Sequence,PBM E-score
1,AAACACCT,0.104
2,CGTGGCGC,-0.1
3,CACCATGA,0.0412
4,AAAACAAC,0.154
5,AGTAATAG,0.0705
6,AACGCTTA,-0.0484
7,GTCACTAA,0.0793
8,CATGGTGG,-0.0711
9,GCTGCGCA,-0.229
10,GGGAGAAC,-0.0492
11,GAGAGAAC,-0.0294
12,GCGGGGAA,0.261
13,CTTAAAAC,0.352
14,CACTTAAC,-0.121
15,ACTAGGTG,-0.199
16,GCGGGGGA,-0.143
17,AAACTTTG,0.217
18,CCTGGCTA,-0.217
19,AAGAAGAA,0.123
20,CCACTGGC,-0.0254
21,CTAACCTC,-0.0539
22,CTCGCACA,0.127
23,TCCACCCA,-0.0525
24,ATTTAATA,0.267
25,ATAATTTA,0.357
26,ATAAATAG,0.0906

row,Sequence,PBM E-score
1,CGGTTTCA,0.452
2,TGTATCAA,0.392
3,TTATATAA,0.176
4,CAGGGCGA,-0.103
5,TTCTAAAA,0.292
6,ACACATCC,-0.0267
7,GATGAAAA,0.281
8,AGATGTGC,-0.154
9,AGTGGTAT,-0.0443
10,TGAAAAAA,0.293
11,AAACACGA,0.129
12,CAGGGCCC,-0.148
13,GAAACCAC,0.164
14,TAAAAGCA,0.172
15,GCATGATA,0.0794
16,AATGGAGC,-0.0645
17,AATGAAGC,-0.0558
18,AAATCTGC,0.0398
19,ATATAAAG,0.171
20,TTGTGAAA,0.342
21,CATCCAGA,-0.00655
22,AGCGTTTA,-0.122
23,ACCCCACT,0.0311
24,AAAATTTT,0.311
25,AACTGTAA,0.328
26,CATAAAAA,0.175

row,Sequence,PBM E-score
1,CGACCTTA,0.111
2,AATTTATA,0.274
3,TCGAGCGA,-0.0486
4,ATGAATGG,0.33
5,CTTTCGAA,0.0433
6,TGATGAAA,0.258
7,CATGGATC,-0.0524
8,GATGAACC,0.062
9,CACCCAAC,-0.0687
10,TGATTAAA,0.158
11,CAATCTTC,0.144
12,CGAGCCGA,-0.0584
13,CTATATAA,0.174
14,GCCGCAGC,0.00254
15,AAGAGATA,-0.0137
16,ACCGCGCG,0.273
17,GAGCCAGA,-0.0414
18,ACAGACTG,0.0359
19,ATATAAAT,0.279
20,ATTTTTAC,0.207
21,AATATCAC,0.107
22,TCCCAGAA,-0.0433
23,AATCTCAT,0.165
24,ACACTTCC,-0.0741
25,ATTAAAAA,0.295
26,GGGGCGGA,0.404

row,Sequence,PBM E-score
1,AGTGCAAA,0.101
2,AACTTAAA,0.186
3,ACAGAAGC,-0.0242
4,AACCCTGA,0.305
5,ATGTTTTA,0.374
6,AAGGTTCT,0.0379
7,CCCTAACG,-0.00496
8,CGGTACTA,-0.0556
9,AAACAAAG,0.233
10,GGTAACCA,-0.12
11,ATTTTTCG,0.294
12,CCGCATCC,-0.0589
13,AGTTTTAG,0.12
14,AATATAAA,0.306
15,GGCAAGCC,-0.0158
16,CTCTTAAG,-0.0926
17,GCGACCTA,-0.062
18,AAGTAACT,0.0625
19,CCAAAATA,0.21
20,ATCGAGTA,-0.0649
21,AACATTAT,0.125
22,AATAAGAG,0.0566
23,AAGCGGTA,0.0316
24,CGGCGAGA,-0.167
25,AACTATGT,-0.0705
26,ATTATTTG,0.106

row,Sequence,PBM E-score
1,AATAGTCA,-0.0559
2,CTTGAGTA,-0.208
3,ACATGAAC,0.0476
4,CACGAAAC,0.266
5,AAAAGGAA,0.188
6,CAAACCCG,0.0369
7,AGGAAAAC,-0.0394
8,GCGTAAAA,0.163
9,AGACTGCT,0.0365
10,AAAATTGT,0.225
11,GTGTGAAC,0.169
12,GAGGTTAA,0.0122
13,CCATCCCC,0.0914
14,GGGTTTGA,0.18
15,AACCAAAA,0.324
16,AGAAAAGC,0.127
17,CTGTTTGA,0.308
18,GCCGCTTA,0.0462
19,ATCGAGCC,-0.0583
20,CGTAACAA,0.293
